Growth data for 15 compounds are collected here from PubChem BioAssay (NCI).

This is part of a sample that, as a whole, favours compounds with a hit. Of some 83,000 tested, about 20% had one in any assay.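 For each line, cells grew in 96-well plates with the test compound present at a single concentration for 48 hours.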 Activity calls are given as the source filed them. Rule for the calls: active = growth percent below 10; inactive = the rest.

This test relates to HCT-116 colon. The test can be described thus: NCI-60 one-dose screen, 48 h (100 = growth as untreated, 0 = no growth, -100 = all killed). The note with it: 10 µM unless noted.
Regarding `CSc1nc(N)n2nccc2n1`, the growth is 99.2% (inactive).

For `Cc1nnc(-c2cc3c(ccc4ccccc43)oc2=O)c2cn(-c3ccc(Cl)cc3)nc12`, the growth was 85.6% (inactive).

For `COc1ccc(CNCCCN2C(=O)c3ccc4c5c(ccc(c35)C2=O)C(=O)N(CCCNCc2ccc(OC)c(OC)c2OC)C4=O)c(OC)c1OC`, the growth was -71.2% (active).

With `CCCCCCCCCCCCOC(=N)N(C)C`, the growth is 87.6% (inactive).

As to `COCC(=O)NNc1[nH]c(-c2ccc(OC)cc2)cc1C#N`, the growth was 110% (inactive).

As for `c1cc(C2CCCCC2)ccc1OCCCCCCN1CCNCC1`, the growth is -61.7% (active).

For the compound `O=C(CCCC(=O)Nc1ccc(Cn2nnc3cc(Cl)c(Cl)cc32)cc1)Nc1ccc(CN2N=NC3C=C(Cl)C(Cl)=CC32)cc1` (stereo not given), the growth is 75.1% (inactive).

In the case of `COc1cc(N)c2nccc(C)c2c1OC`, the growth was 102% (inactive).

Take `COc1ccc(Cn2cc3c(c2)-c2oncc2CC3)cc1OC`: the growth is 4.37% (active).

As for `Brc1c(-c2ccncc2)nc2n1CCS2`, the growth is 85% (inactive).

As to `CCc1c(C)c2ccc(OCC(=O)N=Nc3c(O)[nH]c4ccccc34)c(C)c2oc1=O`, the growth is -7.72% (active).

Regarding `Nc1ccc(N=Nc2ccccc2)c2cc(S(=O)(=O)O)ccc12`, the growth was 104% (inactive).

In the case of `CC(C)CSc1nc(-c2ccc(F)cc2)c(C#N)c(N2CCCCC2)n1`, the growth was 89.5% (inactive).

Consider `Cc1ccc2c(O)c(O)cc(NC(C)CCCN)c2n1` (stereo not given), for which the growth is 34.7% (inactive).

Regarding `CCn1cnc(C[C@H](NC(=O)[C@@H](NC(=O)Nc2cc(C(F)(F)F)cc(C(F)(F)F)c2)C(C)(C)C)C(=O)OC)c1`, the growth was -81% [100 µM] (active).
